Laboratory results: article PMC7862700, “An all-to-all approach to the identification of sequence-specific readers for epigenetic DNA modifications on cytosine”

Tests used:
Experiment in all cases: DAPPL (digital affinity profiling via proximity ligation, sequencing); 10 mM Tris-HCl pH 7.5, 50 mM NaCl, 1 mM DTT, 4% glycerol, room temperature, 30 min; GST-TFs on glutathione beads, 16-mer random dsDNA library, 0.1% formaldehyde crosslink after washing; high values mean tight binding
[1] = biological target: T1, FLI1 (Homo sapiens, UniProt Q01543 1-452); settings: protein: recombinant; tags: N-terminal GST; dsDNA, one strand shown
T1 sequence: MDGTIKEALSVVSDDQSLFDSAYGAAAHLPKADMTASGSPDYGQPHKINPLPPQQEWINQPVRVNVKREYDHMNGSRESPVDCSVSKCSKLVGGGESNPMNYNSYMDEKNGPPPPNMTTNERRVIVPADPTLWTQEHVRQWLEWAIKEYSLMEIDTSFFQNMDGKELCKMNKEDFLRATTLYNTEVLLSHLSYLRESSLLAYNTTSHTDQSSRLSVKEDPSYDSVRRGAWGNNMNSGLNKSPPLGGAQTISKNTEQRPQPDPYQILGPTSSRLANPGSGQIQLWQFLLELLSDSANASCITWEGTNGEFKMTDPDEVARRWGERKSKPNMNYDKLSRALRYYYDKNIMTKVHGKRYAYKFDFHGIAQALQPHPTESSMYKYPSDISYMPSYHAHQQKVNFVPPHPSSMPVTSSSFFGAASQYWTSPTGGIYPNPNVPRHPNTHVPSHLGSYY
Method in brief: (§1)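 A tag-only sample was pooled with DNA-barcoded human transcription factors that had been expressed in yeast as GST fusions and captured on glutathione beads. The pools were incubated for 30 min at room temperature with 200 nmole of a random double-stranded 16-mer DNA library in Tris/NaCl/DTT/glycerol buffer, then washed, crosslinked with 0.1% formaldehyde, proximity-ligated (BsaI/T4 ligase, 1 h, 37 °C), PCR-amplified and sequenced on an Illumina NextSeq500. Binding signal is each hexamer's read frequency for a factor divided by its frequency for the tag-only sample.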

[2] = biological target: T2, ELK1 (Homo sapiens, UniProt P19419 1-428); settings: protein: recombinant; tags: N-terminal GST; dsDNA, one strand shown
T2 sequence: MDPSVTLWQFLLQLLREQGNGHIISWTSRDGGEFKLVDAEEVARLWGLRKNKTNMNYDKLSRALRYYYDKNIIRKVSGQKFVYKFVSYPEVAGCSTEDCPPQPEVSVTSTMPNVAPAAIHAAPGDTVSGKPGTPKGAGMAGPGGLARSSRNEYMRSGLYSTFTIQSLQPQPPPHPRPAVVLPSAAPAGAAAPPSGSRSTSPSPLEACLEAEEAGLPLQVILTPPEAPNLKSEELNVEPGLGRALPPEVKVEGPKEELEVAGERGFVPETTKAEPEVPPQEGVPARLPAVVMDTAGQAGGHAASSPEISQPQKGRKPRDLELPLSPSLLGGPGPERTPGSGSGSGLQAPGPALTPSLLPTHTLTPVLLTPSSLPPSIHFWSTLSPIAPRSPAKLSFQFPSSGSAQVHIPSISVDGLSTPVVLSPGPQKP
Method in brief: as §1

[3] = biological target: T3, GABPA (Homo sapiens, UniProt Q06546 1-454); settings: protein: recombinant; tags: N-terminal GST; dsDNA, one strand shown
T3 sequence: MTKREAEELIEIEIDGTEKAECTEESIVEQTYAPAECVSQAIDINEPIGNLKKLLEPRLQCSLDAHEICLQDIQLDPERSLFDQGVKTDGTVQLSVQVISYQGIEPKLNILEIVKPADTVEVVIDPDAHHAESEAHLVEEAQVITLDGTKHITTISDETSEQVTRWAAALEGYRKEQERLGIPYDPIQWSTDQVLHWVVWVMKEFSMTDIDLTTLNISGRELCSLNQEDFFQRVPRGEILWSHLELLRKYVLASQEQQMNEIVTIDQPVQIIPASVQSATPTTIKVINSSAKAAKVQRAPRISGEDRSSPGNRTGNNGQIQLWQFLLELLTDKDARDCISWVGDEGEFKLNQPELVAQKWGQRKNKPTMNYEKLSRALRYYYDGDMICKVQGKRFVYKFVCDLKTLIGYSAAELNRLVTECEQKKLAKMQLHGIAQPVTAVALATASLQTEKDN
Method in brief: as §1

[4] = biological target: T4, ERG (Homo sapiens, UniProt P11308 1-479); settings: protein: recombinant; tags: N-terminal GST; dsDNA, one strand shown
T4 sequence: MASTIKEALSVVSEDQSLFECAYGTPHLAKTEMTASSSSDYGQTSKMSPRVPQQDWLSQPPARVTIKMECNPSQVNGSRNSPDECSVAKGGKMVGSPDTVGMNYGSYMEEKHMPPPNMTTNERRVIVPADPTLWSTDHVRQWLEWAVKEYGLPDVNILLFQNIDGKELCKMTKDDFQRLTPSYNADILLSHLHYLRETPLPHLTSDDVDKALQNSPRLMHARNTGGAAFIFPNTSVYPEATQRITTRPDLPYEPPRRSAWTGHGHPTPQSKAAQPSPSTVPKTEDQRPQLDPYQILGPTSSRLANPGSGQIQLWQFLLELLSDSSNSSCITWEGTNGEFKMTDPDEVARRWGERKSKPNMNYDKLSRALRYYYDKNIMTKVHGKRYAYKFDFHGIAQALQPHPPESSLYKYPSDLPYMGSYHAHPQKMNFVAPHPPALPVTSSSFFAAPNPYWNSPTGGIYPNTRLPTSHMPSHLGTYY
Method in brief: as §1

[5] = biological target: ELF1 (Homo sapiens, UniProt P32519 1-619); settings: protein: recombinant; tags: N-terminal GST; dsDNA, one strand shown
Chain of ELF1 (P32519 whole entry): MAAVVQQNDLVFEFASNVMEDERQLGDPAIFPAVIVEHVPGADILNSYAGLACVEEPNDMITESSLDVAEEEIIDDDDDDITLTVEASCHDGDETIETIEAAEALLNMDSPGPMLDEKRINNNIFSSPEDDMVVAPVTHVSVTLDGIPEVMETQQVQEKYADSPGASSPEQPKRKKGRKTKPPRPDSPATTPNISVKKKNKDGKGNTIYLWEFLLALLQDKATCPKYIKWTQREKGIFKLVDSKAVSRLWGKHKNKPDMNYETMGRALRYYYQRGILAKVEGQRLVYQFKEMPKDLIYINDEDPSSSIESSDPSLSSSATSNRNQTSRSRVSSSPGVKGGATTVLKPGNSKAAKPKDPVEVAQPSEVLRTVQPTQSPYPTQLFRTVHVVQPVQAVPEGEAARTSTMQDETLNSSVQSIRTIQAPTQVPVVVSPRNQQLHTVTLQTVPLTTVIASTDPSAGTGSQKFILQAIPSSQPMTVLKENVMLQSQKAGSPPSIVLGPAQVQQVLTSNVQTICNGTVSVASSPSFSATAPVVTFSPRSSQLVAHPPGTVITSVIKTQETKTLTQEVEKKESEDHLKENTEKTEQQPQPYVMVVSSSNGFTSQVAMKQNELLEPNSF
Method in brief: as §1

[6] = biological target: T5, EHF (Homo sapiens, UniProt Q9NZC4 1-300); settings: protein: recombinant; tags: N-terminal GST; dsDNA, one strand shown
T5 sequence: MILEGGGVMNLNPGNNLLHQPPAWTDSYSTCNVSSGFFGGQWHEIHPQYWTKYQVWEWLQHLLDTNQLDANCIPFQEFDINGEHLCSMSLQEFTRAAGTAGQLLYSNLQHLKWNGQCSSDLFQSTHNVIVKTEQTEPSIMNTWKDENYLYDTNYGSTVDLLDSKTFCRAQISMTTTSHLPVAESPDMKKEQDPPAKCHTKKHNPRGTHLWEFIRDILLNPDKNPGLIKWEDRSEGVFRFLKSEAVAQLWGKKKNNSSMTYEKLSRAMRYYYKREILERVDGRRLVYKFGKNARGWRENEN
Method in brief: as §1

[7] = biological target: SPI1 (Homo sapiens, UniProt P17947 1-270); settings: protein: recombinant; tags: N-terminal GST; dsDNA, one strand shown
Method in brief: as §1

[8] = biological target: SPIB (Homo sapiens, UniProt Q01892 1-262); settings: protein: recombinant; tags: N-terminal GST; dsDNA, one strand shown
Chain of SPIB (Q01892 whole entry): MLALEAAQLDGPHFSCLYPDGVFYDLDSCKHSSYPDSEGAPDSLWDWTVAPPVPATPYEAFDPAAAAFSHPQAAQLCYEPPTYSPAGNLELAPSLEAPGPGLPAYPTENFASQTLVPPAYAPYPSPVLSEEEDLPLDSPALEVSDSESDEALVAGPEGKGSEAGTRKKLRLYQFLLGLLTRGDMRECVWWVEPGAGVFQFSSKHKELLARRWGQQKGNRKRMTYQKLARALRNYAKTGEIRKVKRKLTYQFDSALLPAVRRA
Method in brief: as §1

[9] = biological target: T6, ELK3 (Homo sapiens, UniProt P41970 1-407); settings: protein: recombinant; tags: N-terminal GST; dsDNA, one strand shown
T6 sequence: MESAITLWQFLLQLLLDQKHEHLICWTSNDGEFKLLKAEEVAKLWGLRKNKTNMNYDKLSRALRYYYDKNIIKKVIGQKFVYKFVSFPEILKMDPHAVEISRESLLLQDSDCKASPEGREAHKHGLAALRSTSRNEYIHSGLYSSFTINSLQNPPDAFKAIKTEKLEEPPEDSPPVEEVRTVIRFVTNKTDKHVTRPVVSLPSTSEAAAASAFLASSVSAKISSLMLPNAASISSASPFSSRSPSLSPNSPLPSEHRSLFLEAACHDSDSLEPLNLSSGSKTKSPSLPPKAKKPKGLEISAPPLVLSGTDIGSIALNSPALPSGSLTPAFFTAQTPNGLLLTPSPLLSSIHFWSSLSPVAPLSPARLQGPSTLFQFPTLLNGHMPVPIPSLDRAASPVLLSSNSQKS
Method in brief: as §1

[10] = biological target: T7, FEV (Homo sapiens, UniProt Q99581 1-238); settings: protein: recombinant; tags: N-terminal GST; dsDNA, one strand shown
T7 sequence: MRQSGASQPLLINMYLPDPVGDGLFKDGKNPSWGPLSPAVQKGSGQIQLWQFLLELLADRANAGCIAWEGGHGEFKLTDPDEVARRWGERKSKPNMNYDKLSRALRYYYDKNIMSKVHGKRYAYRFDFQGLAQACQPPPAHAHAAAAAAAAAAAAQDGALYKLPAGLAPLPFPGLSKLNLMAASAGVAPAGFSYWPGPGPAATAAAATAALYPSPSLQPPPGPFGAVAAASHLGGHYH
Method in brief: as §1

[11] = biological target: ETV5 (Homo sapiens, UniProt P41161 1-510); settings: protein: recombinant; tags: N-terminal GST; dsDNA, one strand shown
Chain of ETV5 (P41161 whole entry): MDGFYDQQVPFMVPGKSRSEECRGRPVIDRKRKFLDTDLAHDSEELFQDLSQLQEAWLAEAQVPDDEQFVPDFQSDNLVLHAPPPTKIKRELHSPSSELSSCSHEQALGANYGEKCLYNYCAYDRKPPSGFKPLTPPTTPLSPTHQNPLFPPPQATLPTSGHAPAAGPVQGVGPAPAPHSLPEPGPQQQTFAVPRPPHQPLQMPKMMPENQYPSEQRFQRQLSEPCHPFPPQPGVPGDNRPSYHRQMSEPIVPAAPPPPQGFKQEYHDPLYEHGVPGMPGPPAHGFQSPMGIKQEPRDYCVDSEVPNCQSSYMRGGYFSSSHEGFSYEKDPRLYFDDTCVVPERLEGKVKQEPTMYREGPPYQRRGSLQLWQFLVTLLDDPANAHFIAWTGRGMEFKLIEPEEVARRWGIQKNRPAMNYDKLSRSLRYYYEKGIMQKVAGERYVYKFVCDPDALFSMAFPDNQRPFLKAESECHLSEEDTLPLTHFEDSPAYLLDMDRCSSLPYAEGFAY
Method in brief: as §1

[12] = biological target: HSF1 (Homo sapiens, UniProt Q00613 1-529); settings: protein: recombinant; tags: N-terminal GST; chain copies: 3; dsDNA, one strand shown
Chain of HSF1 (Q00613 whole entry): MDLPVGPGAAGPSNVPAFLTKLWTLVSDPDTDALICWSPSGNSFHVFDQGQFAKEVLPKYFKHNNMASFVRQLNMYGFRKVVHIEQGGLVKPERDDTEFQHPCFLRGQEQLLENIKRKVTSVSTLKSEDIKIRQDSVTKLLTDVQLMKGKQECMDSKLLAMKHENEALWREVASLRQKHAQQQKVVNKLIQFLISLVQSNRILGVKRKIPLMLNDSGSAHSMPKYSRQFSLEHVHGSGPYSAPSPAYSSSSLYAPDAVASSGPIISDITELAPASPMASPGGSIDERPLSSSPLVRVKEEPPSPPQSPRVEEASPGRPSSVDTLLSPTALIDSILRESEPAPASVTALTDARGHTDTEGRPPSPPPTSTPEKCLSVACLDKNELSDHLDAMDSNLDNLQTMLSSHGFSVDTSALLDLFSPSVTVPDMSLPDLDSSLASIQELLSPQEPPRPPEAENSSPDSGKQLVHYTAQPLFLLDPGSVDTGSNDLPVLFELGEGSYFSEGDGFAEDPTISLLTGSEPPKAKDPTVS
Method in brief: as §1

[13] = biological target: T8, SPIC (Homo sapiens, UniProt Q8N5J4 1-248); settings: protein: recombinant; tags: N-terminal GST; dsDNA, one strand shown
T8 sequence: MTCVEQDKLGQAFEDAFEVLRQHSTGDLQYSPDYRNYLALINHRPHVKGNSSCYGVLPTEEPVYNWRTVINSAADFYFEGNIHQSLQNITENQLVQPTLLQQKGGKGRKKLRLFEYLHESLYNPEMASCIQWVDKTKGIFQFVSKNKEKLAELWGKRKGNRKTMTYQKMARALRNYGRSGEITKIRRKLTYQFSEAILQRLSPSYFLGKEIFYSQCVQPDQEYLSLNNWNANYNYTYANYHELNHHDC
Method in brief: as §1

[14] = biological target: ELF4 (Homo sapiens, UniProt Q99607 1-663); settings: protein: recombinant; tags: N-terminal GST; dsDNA, one strand shown
Chain of ELF4 (Q99607 whole entry): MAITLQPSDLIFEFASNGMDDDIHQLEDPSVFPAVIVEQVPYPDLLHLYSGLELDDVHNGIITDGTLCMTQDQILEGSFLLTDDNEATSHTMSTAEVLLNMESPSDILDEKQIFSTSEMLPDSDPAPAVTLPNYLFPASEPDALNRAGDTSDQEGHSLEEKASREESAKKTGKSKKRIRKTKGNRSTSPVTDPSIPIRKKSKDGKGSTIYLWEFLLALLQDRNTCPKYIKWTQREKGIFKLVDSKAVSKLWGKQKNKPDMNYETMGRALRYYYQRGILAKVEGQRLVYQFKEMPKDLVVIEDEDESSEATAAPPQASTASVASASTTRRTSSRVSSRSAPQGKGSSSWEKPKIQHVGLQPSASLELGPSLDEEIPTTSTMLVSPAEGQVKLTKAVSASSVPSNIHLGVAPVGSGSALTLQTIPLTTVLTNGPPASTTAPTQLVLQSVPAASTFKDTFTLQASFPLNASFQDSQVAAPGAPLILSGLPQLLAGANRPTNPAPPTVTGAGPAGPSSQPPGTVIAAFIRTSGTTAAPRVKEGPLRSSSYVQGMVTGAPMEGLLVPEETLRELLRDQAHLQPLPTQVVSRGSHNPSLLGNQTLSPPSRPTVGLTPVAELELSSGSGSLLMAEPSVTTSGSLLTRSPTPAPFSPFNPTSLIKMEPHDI
Method in brief: as §1

[15] = biological target: T9, ELK4 (Homo sapiens, UniProt P28324-2 1-405); settings: protein: recombinant; tags: N-terminal GST; dsDNA, one strand shown
T9 sequence: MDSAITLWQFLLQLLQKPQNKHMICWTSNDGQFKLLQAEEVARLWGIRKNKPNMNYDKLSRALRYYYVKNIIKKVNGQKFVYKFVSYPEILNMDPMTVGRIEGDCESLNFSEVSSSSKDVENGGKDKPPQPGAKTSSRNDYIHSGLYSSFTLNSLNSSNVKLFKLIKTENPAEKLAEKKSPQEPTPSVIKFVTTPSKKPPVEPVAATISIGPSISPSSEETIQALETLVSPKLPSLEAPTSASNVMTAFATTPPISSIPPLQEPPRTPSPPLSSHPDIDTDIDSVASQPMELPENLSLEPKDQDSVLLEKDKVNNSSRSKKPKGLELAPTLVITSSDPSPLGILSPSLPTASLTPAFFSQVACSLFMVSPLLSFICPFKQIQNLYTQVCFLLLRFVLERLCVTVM
Method in brief: as §1

[16] = biological target: T10, ETV2 (Homo sapiens, UniProt O00321 1-342); settings: protein: recombinant; tags: N-terminal GST; dsDNA, one strand shown
T10 sequence: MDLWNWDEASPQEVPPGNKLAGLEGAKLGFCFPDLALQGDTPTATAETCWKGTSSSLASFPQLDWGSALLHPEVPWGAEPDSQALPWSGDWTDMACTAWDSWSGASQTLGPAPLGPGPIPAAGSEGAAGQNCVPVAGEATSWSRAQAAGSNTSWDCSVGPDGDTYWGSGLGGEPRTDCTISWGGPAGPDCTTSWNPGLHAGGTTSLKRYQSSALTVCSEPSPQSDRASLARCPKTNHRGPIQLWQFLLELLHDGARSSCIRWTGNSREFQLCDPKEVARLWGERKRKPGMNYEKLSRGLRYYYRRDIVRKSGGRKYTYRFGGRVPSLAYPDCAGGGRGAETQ
Method in brief: as §1

[17] = biological target: T11, ELF3 (Homo sapiens, UniProt P78545 1-371); settings: protein: recombinant; tags: N-terminal GST; dsDNA, one strand shown
T11 sequence: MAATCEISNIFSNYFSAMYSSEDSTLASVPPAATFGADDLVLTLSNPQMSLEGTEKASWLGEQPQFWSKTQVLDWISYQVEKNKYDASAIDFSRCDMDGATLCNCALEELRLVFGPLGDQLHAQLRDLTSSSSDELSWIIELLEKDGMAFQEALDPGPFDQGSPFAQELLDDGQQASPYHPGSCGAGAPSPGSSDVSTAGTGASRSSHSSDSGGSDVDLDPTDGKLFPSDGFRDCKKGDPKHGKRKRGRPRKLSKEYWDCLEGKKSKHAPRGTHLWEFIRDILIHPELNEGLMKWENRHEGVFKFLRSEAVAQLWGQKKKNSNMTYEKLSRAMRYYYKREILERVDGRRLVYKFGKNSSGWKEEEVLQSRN
Method in brief: as §1

[18] = biological target: CRX (Homo sapiens, UniProt O43186 1-299); settings: protein: recombinant; tags: N-terminal GST; dsDNA, one strand shown
Chain of CRX (O43186 whole entry): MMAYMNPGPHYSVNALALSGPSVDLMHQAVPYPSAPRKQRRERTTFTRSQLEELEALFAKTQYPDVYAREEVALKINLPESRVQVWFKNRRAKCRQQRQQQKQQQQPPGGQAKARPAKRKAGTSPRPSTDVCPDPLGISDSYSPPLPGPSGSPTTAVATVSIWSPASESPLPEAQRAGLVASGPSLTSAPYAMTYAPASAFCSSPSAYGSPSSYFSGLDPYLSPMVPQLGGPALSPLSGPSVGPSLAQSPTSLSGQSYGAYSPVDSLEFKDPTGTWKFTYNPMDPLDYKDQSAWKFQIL
Method in brief: as §1

[19] = biological target: ETV1 (Homo sapiens, UniProt P50549 1-477); settings: protein: recombinant; tags: N-terminal GST; dsDNA, one strand shown
Chain of ETV1 (P50549 whole entry): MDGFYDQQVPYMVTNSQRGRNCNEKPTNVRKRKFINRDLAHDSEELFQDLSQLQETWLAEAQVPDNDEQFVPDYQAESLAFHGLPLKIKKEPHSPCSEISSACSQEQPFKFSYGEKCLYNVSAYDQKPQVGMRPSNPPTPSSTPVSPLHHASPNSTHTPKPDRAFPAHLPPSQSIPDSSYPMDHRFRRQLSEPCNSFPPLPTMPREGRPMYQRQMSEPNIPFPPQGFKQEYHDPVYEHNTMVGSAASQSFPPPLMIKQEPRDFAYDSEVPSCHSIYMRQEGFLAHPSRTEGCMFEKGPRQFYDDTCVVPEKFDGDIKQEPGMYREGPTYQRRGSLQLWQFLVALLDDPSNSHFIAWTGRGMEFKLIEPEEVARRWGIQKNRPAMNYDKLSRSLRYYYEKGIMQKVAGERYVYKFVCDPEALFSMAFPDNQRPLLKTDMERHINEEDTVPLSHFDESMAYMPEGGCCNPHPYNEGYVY
Method in brief: as §1

## TCCCTC
[1]
  binding signal: 1.58 fold enrichment (6-mer frequency, TF over GST control)
[2]
  binding signal: 1.6 fold enrichment (6-mer frequency, TF over GST control)
[3]
  binding signal: 1.47 fold enrichment (6-mer frequency, TF over GST control)
[4]
  binding signal: 1.45 fold enrichment (6-mer frequency, TF over GST control)
[5]
  binding signal: 1.51 fold enrichment (6-mer frequency, TF over GST control)
[6]
  binding signal: 1.48 fold enrichment (6-mer frequency, TF over GST control)
[7]
  binding signal: 1.5 fold enrichment (6-mer frequency, TF over GST control)
[8]
  binding signal: 1.58 fold enrichment (6-mer frequency, TF over GST control)
[9]
  binding signal: 1.47 fold enrichment (6-mer frequency, TF over GST control)
[10]
  binding signal: 1.56 fold enrichment (6-mer frequency, TF over GST control)
[11]
  binding signal: 1.43 fold enrichment (6-mer frequency, TF over GST control)
[12]
  binding signal: 1.38 fold enrichment (6-mer frequency, TF over GST control)
[13]
  binding signal: 1.35 fold enrichment (6-mer frequency, TF over GST control)
[14]
  binding signal: 1.7 fold enrichment (6-mer frequency, TF over GST control)
[15]
  binding signal: 1.78 fold enrichment (6-mer frequency, TF over GST control)
[16]
  binding signal: 1.43 fold enrichment (6-mer frequency, TF over GST control)
[17]
  binding signal: 1.43 fold enrichment (6-mer frequency, TF over GST control)
[18]
  binding signal: 1.41 fold enrichment (6-mer frequency, TF over GST control)
[19]
  binding signal: 1.43 fold enrichment (6-mer frequency, TF over GST control)
